Bioassay records from PubChem.
A selection: hits, their analogues and other compounds. The true share with any hit is near 17%.
DT40 TDP1 CPT = growth inhibition of DT40 Tdp1-/-;hTDP1 cells with camptothecin (screen for TDP1 inhibitors); 420,000 compounds, 12% hits; Potency, µM (highest dose often 46.2 µM), inactives show top-dose activity change, negative = growth inhibition, most hits filed as inhibitors; chicken DT40 Tdp1-/-;hTDP1 cells + 20 nM CPT, ATP luminescence, 48 h; further: on the % scale 0 is the no-effect control and ±100 the full control effect; nearly all actives have a fitted effect of over 55% in size
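Chicken DT40 Tdp1-/- cells stably complemented with human TDP1 were seeded at 400 cells/well in medium containing 20 nM camptothecin, exposed to pin-transferred compounds, and grown at 37 °C for at least 48 hr. Viability was read as ATP luminescence.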
S2 tox = viability counter-screen for ATXN expression inhibitors; S2 cells (HEK-293 line with an ATXN2-luciferase reporter) viability, CellTiter-Fluor protease fluorescence, 24 h; Potency, µM (doses to about 56.7 µM), actives largely listed as cytotoxic; 400,000 compounds, 0.49% hits; AID 651635; further: nearly all actives have a fitted effect of over 40% in size
TDP1 cell noCPT = qHTS for Inhibitors of human tyrosyl-DNA phosphodiesterase 1 (TDP1): qHTS in cells in absence of CPT. DT40 Tdp1-/- hTDP1 cells, no CPT, ATP luminescence, 48 h. AID 686978, 2013. Potency, µM (titrated, usually from 46.2 µM), for the others: at the highest dose activity change, negative = growth inhibition, usual class: inhibitors. 420,000 compounds, 15% hits; further: on the % scale 0 is the no-effect control and ±100 the full control effect; nearly all actives have a fitted effect of over 55% in size
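Seeded 400 DT40-hTDP1 cells/well (vehicle DMSO, no 20 nM CPT); pinned compounds; ≥48 hr at 37 °C; CellTiter-Glo luminescence as viability measure.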
ATXN2 expr inh = ATXN2 expression inhibition | AID 1745845 | HEK-293 ATXN2-luciferase reporter, luminescence, 24 h | Potency, µM (doses to about 57 µM), without a hit: top-dose activity change, negative = inhibition, most hits filed as inhibitors | 360,000 compounds, 0.72% hits; further: on the % scale 0 is the no-effect control and ±100 the full control effect; nearly all actives have a fitted effect of over 55% in size
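ATXN2-luciferase reporter cells (luciferase flanked by upstream and downstream ATXN2 gene portions) were treated 24 h at 37 °C with compounds at up to 57 uM. SteadyGlo luminescence gave expression; GF-AFC fluorescence gave viability.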
TGFb SMAD3 inh = inhibitors of TGF-b signaling. HepG2 CAGA-GFP TGF-b/SMAD3 reporter, GFP fluorescence, 18 h; TGF-beta stimulated, 500 pg/mL final. Potency, µM (top dose mostly 46.1 µM), for the others: at the highest dose activity, negative = inhibition, hits mostly inhibitors. 410,000 compounds, 1.2% hits; further: on the % scale 0 is the no-effect control and ±100 the full control effect; nearly all actives have a fitted effect of over 65% in size
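First, reporter cells (HEPG2 CAGA-GFP) rested 2 h at 37 degrees C. Next, compounds were pinned in and TGF-beta added to 500 pg/mL final. After 18 h, GFP was imaged per cell and summed per well.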
HepG2 viability = counter-screen for TGF-b inhibitors: cytotoxicity in HepG2 cells | 410,000 compounds, 0.76% hits | Potency, µM (highest dose often 46.1 µM), for the others: at the highest dose activity change, negative = cytotoxicity, hits mostly cytotoxic | HepG2 CAGA-GFP viability, ATP luminescence, 18 h | AID 588856
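HepG2 CAGA-GFP cells (1000/well, DMEM with 1% FBS) received compound, then TGF-beta at 500 pg/mL final, and were incubated 18 hours at 37 degrees C. Viability was read by CellTiter-Glo luminescence. Media-only wells were set as complete cell-killing and DMSO as no toxicity.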
* hit, by the source's call; i = inactive; ? = inconclusive; . = not tested or not shown. The call rests on the fitted dose curve; in most records, active means well fitted curve in the direction sought with a large enough effect; inconclusive means small, poorly fitted or top-dose-only effect, or another doubt; inactive means no such curve, though single readings can be large; an effect the other way counts as inactive or inconclusive. Potency means the concentration at half of the fitted maximal effect.

SMILES	DT40 TDP1 CPT	S2 tox	TDP1 cell noCPT	ATXN2 expr inh	TGFb SMAD3 inh	HepG2 viability
Cc1ccccc1Nc1c(-c2ccc(Cl)cc2)nc2c(C)cccn12	?	i	-25%	-2%	55%	151%
CCOc1ccc(NC(=O)CN(C)C(=O)c2cc(C)on2)cc1OCC	17%	i	-3%	12%	-9%	7%
COc1cccc(NC(=O)C2CCN(S(=O)(=O)c3ccccc3)CC2)c1	-14%	i	-10%	3%	-19%	-36%
OC(c1cccc(Cl)c1)c1nc(/C=C/c2ccc(C(F)(F)F)cc2)cs1 (stereo not given)	23µM*	?	?	?	?	-92%
O=C(CS(=O)(=O)c1ccccc1)c1ccc2c(c1)OCCO2	15µM*	?	18µM*	26%	19%	-11%
CCN(CC)S(=O)(=O)c1cccc(C(=O)NC(C(=O)Nc2nnc(C3CC3)s2)C(C)C)c1 (stereo not given)	-5%	i	?	-15%	-7%	-33%
COc1ccc(CCNC(=O)Nc2nc(CN)cs2)cc1OC	?	?	-22%	-1%	12%	1%
c1ccc(N2CCN(c3cccc(-c4cc5ccccc5s4)n3)CC2)nc1	-5%	i	3%	15%	13%	-16%
COc1ccc(C(=O)Nc2nc(CC(=O)NCCc3cccc(OC)c3)cs2)cc1	?	i	15µM*	57%	-28%	-29%
CCn1c(C)c(C)c2cc(C(=O)NCc3ccc(OC)cc3OC)ccc21	18µM*	.	15µM*	.	?	-43%
COc1ccc(-c2cc(-c3ccc(C)cc3)n[nH]2)c(O)c1	26µM*	?	?	.	?	-39%
O=C(CCOc1ccccc1)N(Cc1cccnc1)c1nc2c(F)cc(F)cc2s1	18µM*	.	26µM*	.	?	-35%
CCC(C)Oc1nc(C)cc(C)c1S(=O)(=O)c1ccccc1C (stereo not given)	?	i	16µM*	-11%	?	0%
CC(C)CCNC(=O)CCCCn1c(=O)[nH]c2ccsc2c1=O	-20%	i	-5%	16%	18%	-34%
Cc1cc(C(C)(C)C)oc1C(=O)N(CC(=O)NC1CCCC1)Cc1ccc(F)cc1	21µM*	i	?	-17%	-4%	1%
COc1ccc(/C=C/C(=O)N(C)c2ccccc2C(=O)O)cc1	4%	.	8%	-7%	1%	-1%
Cc1[nH]c2ccccc2c1/C=N/Nc1nc(Nc2ccc(F)cc2)nc(N2CCOCC2)n1	-21%	i	-24%	-1%	69%	-6%
COc1ccc(CN(C)C(=O)c2ccccc2Sc2ccccc2C#N)cc1OC	16µM*	i	?	-15%	0%	-1%
COc1cccc(-c2cc(C(=O)Nc3cc(OC)c(OC)c(OC)c3)on2)c1	5.8µM*	?	2.9µM*	?	1%	-18%
COCc1ccc2oc(C(=O)O)cc2c1	12µM*	i	23µM*	-2%	-1%	-1%
CC1C(c2ccccc2)N(C)C(c2ccccc2)C(C)C1(O)C#Cc1ccccc1 (stereo not given)	9.2µM*	?	10µM*	-30%	11µM*	-31%
CCOc1ccccc1N(CC(=O)N1CCC(C)CC1)S(=O)(=O)c1ccc(C)cc1	9.2µM*	i	15µM*	-10%	2%	-9%
CC(C)(C)c1nnc(NC(=O)Nc2ccc(Cl)cc2)s1	?	i	16µM*	33%	-18%	11%
Cc1ccc(Sc2c(C(=O)Nc3ccc(F)cc3F)c(C(F)(F)F)nn2C)cc1	18µM*	i	?	0%	14%	-16%
CCOC(=O)C1CCCN(C(=O)c2ccc(-c3ccccc3)cc2)CC1 (stereo not given)	16µM*	i	?	-11%	-3%	-4%
SMILES	DT40 TDP1 CPT	S2 tox	TDP1 cell noCPT	ATXN2 expr inh	TGFb SMAD3 inh	HepG2 viability
CC(C)=CCN1CCN(Cc2nc(-c3ccc(F)cc3)cs2)CC1CCO (stereo not given)	?	i	?	-20%	-6%	-19%
CC(=O)Nc1cc(-c2ccc(N3CCN(C)CC3)cc2)cn2c(-c3ccc(F)c(Cl)c3)cnc12	18µM*	.	?	?	?	-99%
Cc1cccc(C(=O)Nc2nnc(-c3ccco3)o2)c1	23µM*	i	10µM*	-12%	-16%	3%
Cc1c(NC(=O)C(C)OC(=O)CCc2c[nH]c3ccccc23)c(=O)n(-c2ccccc2)n1C (stereo not given)	7%	i	-19%	-12%	-2%	0%
Cc1ccc(CCNC(=O)c2cc(S(=O)(=O)N3CCCCC3)c[nH]2)cc1	-11%	i	-25%	4%	-4%	-3%
N#Cc1cccc(NC(=O)N2CC[C@@]3(CCCN(S(=O)(=O)c4ccccc4)C3)C2)c1	?	.	21µM*	.	.	.
CN(c1cccc(NC(=O)CN(c2ccc(C34CC5CC(CC(C5)C3)C4)cc2)S(C)(=O)=O)c1)S(C)(=O)=O	18µM*	?	21µM*	?	11µM*	-31%
CCC(C)(C)C(=O)O[C@@H]1C[C@@H](C)C=C2C=C[C@H](C)[C@H](CC[C@@H]3C[C@@H](O)CC(=O)O3)[C@H]21	24µM*	.	19µM*	.	.	.
CN1/C(=C\C(=O)c2cccc(S(=O)(=O)N3CCCCC3)c2)C(C)(C)c2ccccc21	?	.	?	.	-19%	-6%
Cc1cc(C)c(C(=O)N2CCCC(N3CCN(c4ccc(F)cc4)CC3)C2)o1 (stereo not given)	?	i	16µM*	-17%	-20%	-28%
COc1ccc(C(C)=O)cc1CSc1nnc(Nc2ccccc2)s1	?	i	16µM*	?	-8%	-27%
CCc1cc(=O)oc2c3c(cc(OCC(=O)NCc4ccco4)c12)OC(C)(C)CC3	?	?	?	?	?	-3%
CCOc1ccc(CCNC(=O)CCc2c(C)nc3ncnn3c2C)cc1OCC	-23%	i	2%	-6%	5%	1%
COc1cccc(CN(C)C(=O)c2cccc(S(=O)(=O)N3CCN(c4ccc(F)cc4)CC3)c2)c1OC	21µM*	i	13µM*	?	?	-5%
COc1cc(/C=C/c2nc(C#N)c(N3CCN(C)CC3)o2)cc(OC)c1OC	8.2µM*	.	8.2µM*	.	0%	-13%
COc1ccc(CN(Cc2ccco2)c2cnc(S(C)(=O)=O)nc2C(=O)Nc2ccc(C)c(Cl)c2)cc1	?	i	-22%	0%	8%	-3%
